Common to all, as to assay: DAPPL (digital affinity profiling via proximity ligation, sequencing); 10 mM Tris-HCl pH 7.5, 50 mM NaCl, 1 mM DTT, 4% glycerol, room temperature, 30 min; GST-TFs on glutathione beads, 16-mer random dsDNA library, 0.1% formaldehyde crosslink after washing; high values mean tight binding
Assay [1] deals with T1, FEV (Homo sapiens, UniProt Q99581 1-238).
T1 sequence: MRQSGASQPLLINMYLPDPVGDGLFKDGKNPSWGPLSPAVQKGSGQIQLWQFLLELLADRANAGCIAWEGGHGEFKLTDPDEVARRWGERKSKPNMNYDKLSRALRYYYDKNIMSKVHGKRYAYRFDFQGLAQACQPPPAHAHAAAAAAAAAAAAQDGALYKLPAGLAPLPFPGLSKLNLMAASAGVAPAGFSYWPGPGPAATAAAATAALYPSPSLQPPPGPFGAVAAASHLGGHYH
Particulars: protein: recombinant; tags: N-terminal GST; dsDNA, one strand shown. In short, it runs like this:
(§1)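 Beads coated with glutathione captured GST-fused human transcription factors that had been expressed in yeast, and the factors were then given DNA barcodes and pooled with a tag-only sample. The pools were incubated with 200 nmole of a random double-stranded 16-mer DNA library in Tris/NaCl/DTT/glycerol buffer for 30 min at room temperature, washed, crosslinked with 0.1% formaldehyde and proximity-ligated with BsaI/T4 ligase at 37 °C for 1 h. PCR amplification and Illumina NextSeq500 sequencing came last. Binding signal is each hexamer's read frequency for a factor divided by its frequency for the tag-only sample.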

Assay [2] has as its target ETV5 (Homo sapiens, UniProt P41161 1-510). The following applies: protein: recombinant; tags: N-terminal GST; dsDNA, one strand shown. In short, it runs like this: as §1
The target in assay [3] is HSF1 (Homo sapiens, UniProt Q00613 1-529). The following applies: protein: recombinant; tags: N-terminal GST; chain copies: 3; dsDNA, one strand shown. In short, it runs like this: as §1
Assay [4] has as its target T2, SPIC (Homo sapiens, UniProt Q8N5J4 1-248).
T2 sequence: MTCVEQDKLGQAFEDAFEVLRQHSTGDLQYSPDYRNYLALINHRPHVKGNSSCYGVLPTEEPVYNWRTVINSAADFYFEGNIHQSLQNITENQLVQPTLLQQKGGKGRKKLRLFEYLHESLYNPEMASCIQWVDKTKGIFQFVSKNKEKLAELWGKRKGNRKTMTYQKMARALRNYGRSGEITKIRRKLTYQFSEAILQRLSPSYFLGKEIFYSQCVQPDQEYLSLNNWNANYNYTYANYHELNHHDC
Particulars: protein: recombinant; tags: N-terminal GST; dsDNA, one strand shown. In outline:
as §1

Assay [5] addresses ELF4 (Homo sapiens, UniProt Q99607 1-663). Particulars: protein: recombinant; tags: N-terminal GST; dsDNA, one strand shown. In short, it runs like this: as §1
Assay [6] addresses T3, ELK4 (Homo sapiens, UniProt P28324-2 1-405).
T3 sequence: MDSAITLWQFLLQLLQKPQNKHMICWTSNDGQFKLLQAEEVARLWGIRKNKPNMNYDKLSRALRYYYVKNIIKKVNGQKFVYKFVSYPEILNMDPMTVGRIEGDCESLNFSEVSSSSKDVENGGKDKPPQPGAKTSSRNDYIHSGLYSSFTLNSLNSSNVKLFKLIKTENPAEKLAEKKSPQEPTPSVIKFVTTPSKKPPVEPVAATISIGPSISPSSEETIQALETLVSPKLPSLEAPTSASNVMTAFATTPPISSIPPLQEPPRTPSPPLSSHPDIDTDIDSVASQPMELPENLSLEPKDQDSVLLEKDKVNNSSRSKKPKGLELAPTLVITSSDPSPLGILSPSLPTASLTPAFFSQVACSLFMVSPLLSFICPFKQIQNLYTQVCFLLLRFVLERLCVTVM
The following applies: protein: recombinant; tags: N-terminal GST; dsDNA, one strand shown. In outline:
as §1

The target of assay [7] is T4, ETV2 (Homo sapiens, UniProt O00321 1-342).
T4 sequence: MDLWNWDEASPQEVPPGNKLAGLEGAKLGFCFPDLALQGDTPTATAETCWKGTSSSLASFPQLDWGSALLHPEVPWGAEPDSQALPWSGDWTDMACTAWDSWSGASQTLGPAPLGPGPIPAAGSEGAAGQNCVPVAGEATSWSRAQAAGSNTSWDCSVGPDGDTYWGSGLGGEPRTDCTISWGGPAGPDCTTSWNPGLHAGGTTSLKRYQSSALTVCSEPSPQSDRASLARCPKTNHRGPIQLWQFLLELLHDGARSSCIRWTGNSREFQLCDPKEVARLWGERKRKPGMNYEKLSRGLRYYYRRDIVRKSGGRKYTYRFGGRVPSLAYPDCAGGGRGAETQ
Particulars: protein: recombinant; tags: N-terminal GST; dsDNA, one strand shown. In short, it runs like this:
as §1

Assay [8] deals with T5, ELF3 (Homo sapiens, UniProt P78545 1-371).
T5 sequence: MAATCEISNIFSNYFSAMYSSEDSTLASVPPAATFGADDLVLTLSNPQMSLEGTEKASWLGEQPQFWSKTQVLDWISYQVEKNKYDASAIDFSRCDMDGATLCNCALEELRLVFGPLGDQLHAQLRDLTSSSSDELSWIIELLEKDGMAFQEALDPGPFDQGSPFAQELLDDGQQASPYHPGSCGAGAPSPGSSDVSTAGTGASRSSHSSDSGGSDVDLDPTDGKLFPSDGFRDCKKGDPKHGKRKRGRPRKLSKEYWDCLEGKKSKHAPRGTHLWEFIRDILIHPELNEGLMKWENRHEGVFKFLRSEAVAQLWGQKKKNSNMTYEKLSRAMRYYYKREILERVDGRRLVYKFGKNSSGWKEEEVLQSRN
Particulars: protein: recombinant; tags: N-terminal GST; dsDNA, one strand shown. In short, it runs like this:
as §1

Assay [9] deals with CRX (Homo sapiens, UniProt O43186 1-299). Particulars: protein: recombinant; tags: N-terminal GST; dsDNA, one strand shown. In outline:
as §1

Assay [10] concerns the target ETV1 (Homo sapiens, UniProt P50549 1-477). The following applies: protein: recombinant; tags: N-terminal GST; dsDNA, one strand shown. In short, it runs like this:
as §1

In assay [11] the target is T6, ERF (Homo sapiens, UniProt P50548 1-548).
T6 sequence: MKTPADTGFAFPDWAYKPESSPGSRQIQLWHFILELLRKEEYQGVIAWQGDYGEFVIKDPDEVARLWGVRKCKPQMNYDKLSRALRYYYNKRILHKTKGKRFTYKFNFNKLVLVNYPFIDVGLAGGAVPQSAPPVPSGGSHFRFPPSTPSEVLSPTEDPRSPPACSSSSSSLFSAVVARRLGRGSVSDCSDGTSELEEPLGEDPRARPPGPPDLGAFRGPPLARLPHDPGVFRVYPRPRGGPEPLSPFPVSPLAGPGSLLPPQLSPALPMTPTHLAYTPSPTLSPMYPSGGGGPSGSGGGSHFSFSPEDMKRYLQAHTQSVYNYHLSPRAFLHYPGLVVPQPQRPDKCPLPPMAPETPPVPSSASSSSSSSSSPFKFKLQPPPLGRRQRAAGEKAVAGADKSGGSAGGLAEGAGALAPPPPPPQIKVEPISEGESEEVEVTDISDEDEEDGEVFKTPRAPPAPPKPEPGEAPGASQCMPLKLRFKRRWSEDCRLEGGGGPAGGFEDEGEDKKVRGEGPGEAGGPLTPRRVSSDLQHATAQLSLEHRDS
Particulars: protein: recombinant; tags: N-terminal GST; dsDNA, one strand shown. In outline: as §1

Assay [12] concerns the target T7, ETV3L (Homo sapiens, UniProt Q6ZN32 1-361).
T7 sequence: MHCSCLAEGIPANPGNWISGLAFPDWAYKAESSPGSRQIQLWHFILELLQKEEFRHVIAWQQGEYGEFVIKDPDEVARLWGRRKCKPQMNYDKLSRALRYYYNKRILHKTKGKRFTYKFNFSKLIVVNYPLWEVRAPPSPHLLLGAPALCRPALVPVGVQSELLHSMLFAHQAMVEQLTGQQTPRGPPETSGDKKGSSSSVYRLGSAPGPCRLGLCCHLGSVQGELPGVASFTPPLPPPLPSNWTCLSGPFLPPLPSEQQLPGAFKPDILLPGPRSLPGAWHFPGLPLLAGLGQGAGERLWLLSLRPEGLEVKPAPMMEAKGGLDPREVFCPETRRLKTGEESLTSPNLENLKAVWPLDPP
Particulars: protein: recombinant; tags: N-terminal GST; dsDNA, one strand shown. In outline: as §1

The target in assay [13] is T8, ETS2 (Homo sapiens, UniProt P15036 1-469).
T8 sequence: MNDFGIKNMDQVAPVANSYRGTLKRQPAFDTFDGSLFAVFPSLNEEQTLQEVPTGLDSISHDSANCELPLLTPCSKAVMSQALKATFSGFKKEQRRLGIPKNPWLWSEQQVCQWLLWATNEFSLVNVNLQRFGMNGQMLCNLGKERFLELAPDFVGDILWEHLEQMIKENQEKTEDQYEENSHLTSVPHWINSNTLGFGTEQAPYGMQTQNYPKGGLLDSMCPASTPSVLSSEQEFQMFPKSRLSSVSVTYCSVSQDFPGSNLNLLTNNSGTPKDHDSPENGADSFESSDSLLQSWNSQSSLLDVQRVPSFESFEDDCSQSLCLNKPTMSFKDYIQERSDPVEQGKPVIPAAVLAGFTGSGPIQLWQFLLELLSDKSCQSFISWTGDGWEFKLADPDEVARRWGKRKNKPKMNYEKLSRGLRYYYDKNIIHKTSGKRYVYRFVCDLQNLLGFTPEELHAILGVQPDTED
The following applies: protein: recombinant; tags: N-terminal GST; dsDNA, one strand shown. In short, it runs like this: as §1

Assay [14] deals with T9, SPDEF (Homo sapiens, UniProt O95238 1-335).
T9 sequence: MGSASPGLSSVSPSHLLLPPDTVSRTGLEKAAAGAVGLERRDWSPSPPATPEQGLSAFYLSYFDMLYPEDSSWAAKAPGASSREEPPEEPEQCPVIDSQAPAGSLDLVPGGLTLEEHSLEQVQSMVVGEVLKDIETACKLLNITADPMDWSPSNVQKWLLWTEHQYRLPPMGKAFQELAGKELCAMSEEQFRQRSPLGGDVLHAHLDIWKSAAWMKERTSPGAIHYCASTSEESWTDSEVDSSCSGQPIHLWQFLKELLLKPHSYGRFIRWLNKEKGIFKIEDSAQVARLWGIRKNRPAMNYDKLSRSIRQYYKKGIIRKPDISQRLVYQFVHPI
The following applies: protein: recombinant; tags: N-terminal GST; dsDNA, one strand shown. In short, it runs like this:
as §1

In assay [15] the target is T10, ETV7 (Homo sapiens, UniProt Q9Y603 1-341).
T10 sequence: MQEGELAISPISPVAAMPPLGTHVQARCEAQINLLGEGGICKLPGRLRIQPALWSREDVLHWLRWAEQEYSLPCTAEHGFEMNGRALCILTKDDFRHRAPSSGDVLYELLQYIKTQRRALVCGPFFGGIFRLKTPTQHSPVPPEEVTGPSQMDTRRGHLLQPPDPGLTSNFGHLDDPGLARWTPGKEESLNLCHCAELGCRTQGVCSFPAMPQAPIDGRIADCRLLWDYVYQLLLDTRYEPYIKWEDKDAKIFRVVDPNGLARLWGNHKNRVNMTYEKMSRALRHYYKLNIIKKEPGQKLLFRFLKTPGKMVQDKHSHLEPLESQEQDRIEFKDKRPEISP
The following applies: protein: recombinant; tags: N-terminal GST; dsDNA, one strand shown. In outline: as §1

Assay [16] deals with T11, ELF5 (Homo sapiens, UniProt Q9UKW6-2 1-255).
T11 sequence: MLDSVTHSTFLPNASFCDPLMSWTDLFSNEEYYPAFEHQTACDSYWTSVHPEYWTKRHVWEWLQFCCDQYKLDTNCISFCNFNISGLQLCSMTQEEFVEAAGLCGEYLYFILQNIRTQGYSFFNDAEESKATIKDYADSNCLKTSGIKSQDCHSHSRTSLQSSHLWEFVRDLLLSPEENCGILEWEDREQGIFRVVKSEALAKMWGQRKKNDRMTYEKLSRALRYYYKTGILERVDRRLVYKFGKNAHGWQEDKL
Particulars: protein: recombinant; tags: N-terminal GST; dsDNA, one strand shown. In short, it runs like this:
as §1

Assay [17] deals with T12, ETV3 (Homo sapiens, UniProt P41162-2 1-143).
T12 sequence: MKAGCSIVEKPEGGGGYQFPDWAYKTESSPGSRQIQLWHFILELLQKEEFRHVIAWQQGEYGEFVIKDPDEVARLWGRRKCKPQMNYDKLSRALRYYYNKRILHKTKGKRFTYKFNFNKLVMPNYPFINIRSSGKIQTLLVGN
Particulars: protein: recombinant; tags: N-terminal GST; dsDNA, one strand shown. In short, it runs like this: as §1

Assay [18] deals with ETV6 (Homo sapiens, UniProt P41212 1-452). The following applies: protein: recombinant; tags: N-terminal GST; dsDNA, one strand shown. In short, it runs like this:
as §1

Chain of ETV5 (P41161 whole entry): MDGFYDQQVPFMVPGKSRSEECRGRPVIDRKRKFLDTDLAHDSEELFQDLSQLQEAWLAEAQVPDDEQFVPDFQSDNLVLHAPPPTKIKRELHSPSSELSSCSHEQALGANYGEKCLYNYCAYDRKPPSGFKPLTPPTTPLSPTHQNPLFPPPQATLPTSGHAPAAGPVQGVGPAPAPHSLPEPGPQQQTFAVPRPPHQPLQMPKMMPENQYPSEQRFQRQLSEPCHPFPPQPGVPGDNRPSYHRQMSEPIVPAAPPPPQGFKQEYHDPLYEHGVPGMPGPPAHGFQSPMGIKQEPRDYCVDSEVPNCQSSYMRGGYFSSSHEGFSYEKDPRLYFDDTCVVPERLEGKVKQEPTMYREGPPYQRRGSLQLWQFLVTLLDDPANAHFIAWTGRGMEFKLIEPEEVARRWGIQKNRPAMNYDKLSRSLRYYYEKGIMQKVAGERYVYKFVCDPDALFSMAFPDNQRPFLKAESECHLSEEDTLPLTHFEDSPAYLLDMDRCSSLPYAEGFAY
Chain of ETV1 (P50549 whole entry): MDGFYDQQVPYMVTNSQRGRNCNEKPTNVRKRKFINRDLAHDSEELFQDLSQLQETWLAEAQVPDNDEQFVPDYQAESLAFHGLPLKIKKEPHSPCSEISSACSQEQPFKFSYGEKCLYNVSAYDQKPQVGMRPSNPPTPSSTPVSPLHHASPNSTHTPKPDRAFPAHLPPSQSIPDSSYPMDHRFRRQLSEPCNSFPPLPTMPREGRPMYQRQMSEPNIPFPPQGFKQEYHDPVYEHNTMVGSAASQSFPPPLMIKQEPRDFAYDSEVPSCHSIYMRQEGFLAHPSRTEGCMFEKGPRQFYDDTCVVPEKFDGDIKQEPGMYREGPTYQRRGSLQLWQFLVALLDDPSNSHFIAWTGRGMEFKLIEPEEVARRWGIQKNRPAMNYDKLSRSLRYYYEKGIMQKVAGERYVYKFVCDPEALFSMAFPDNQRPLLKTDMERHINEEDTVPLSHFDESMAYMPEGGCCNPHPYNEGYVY
Chain of ETV6 (P41212 whole entry): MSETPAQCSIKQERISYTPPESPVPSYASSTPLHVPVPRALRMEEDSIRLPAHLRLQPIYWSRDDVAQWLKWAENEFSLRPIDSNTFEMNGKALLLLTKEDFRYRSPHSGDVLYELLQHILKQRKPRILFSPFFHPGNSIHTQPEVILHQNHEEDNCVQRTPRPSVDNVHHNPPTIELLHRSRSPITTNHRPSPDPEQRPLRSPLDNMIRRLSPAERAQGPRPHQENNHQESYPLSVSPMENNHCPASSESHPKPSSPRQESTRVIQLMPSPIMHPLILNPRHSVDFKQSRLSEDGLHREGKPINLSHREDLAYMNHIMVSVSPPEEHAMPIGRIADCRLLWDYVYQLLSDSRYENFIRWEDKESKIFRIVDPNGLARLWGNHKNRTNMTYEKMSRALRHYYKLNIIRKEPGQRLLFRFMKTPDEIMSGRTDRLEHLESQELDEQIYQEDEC
Chain of CRX (O43186 whole entry): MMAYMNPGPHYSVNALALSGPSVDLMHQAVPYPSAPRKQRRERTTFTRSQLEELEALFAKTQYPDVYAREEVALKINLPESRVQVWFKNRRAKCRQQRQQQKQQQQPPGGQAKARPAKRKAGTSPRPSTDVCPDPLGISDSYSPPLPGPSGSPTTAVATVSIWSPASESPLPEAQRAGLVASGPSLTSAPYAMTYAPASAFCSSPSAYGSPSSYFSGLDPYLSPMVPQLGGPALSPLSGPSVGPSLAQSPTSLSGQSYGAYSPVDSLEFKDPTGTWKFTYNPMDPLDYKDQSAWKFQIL
Chain of HSF1 (Q00613 whole entry): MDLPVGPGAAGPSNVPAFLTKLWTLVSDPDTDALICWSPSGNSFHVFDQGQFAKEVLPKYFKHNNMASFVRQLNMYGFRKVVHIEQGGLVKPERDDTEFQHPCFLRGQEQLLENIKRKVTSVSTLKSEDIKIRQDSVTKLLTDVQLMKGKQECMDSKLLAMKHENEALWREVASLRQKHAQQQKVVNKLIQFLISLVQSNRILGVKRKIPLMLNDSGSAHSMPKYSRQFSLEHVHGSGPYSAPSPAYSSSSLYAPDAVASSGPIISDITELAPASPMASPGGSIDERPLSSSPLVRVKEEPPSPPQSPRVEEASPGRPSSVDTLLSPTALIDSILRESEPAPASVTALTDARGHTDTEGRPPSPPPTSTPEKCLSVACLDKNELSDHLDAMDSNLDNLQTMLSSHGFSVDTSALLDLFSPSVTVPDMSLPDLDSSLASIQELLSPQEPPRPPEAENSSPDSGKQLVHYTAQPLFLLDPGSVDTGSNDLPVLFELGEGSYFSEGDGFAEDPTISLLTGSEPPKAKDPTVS
Chain of ELF4 (Q99607 whole entry): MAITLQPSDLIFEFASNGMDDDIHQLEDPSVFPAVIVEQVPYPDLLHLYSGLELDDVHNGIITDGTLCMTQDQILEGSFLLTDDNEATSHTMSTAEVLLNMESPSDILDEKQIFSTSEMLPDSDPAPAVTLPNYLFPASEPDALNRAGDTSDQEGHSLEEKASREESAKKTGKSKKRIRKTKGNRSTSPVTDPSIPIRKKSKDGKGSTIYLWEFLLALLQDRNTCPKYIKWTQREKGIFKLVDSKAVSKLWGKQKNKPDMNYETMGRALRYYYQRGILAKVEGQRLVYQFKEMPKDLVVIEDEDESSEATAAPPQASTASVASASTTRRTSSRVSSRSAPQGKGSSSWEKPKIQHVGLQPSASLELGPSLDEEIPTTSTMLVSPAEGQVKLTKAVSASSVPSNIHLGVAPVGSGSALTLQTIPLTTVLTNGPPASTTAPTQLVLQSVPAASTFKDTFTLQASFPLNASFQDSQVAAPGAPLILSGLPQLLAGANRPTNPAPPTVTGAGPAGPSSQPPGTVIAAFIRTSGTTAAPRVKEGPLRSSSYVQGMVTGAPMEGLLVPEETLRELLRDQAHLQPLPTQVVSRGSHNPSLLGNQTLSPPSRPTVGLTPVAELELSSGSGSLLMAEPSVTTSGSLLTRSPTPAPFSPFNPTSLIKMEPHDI

For ATTGCG, the binding signal was 1.17 fold enrichment (6-mer frequency, TF over GST control) in assay [1]; 1.24 fold enrichment (6-mer frequency, TF over GST control) in [2]; 1.07 fold enrichment (6-mer frequency, TF over GST control) in [3]; 1.29 fold enrichment (6-mer frequency, TF over GST control) in assay [4]; 1.25 fold enrichment (6-mer frequency, TF over GST control) in assay [5]; 1.14 fold enrichment (6-mer frequency, TF over GST control) in assay [6]. Further, the binding signal in assay [7] was 1.59 fold enrichment (6-mer frequency, TF over GST control); in assay [8] it was 1.29 fold enrichment (6-mer frequency, TF over GST control); in [9], 1.12 fold enrichment (6-mer frequency, TF over GST control); in assay [10] it was 1.29 fold enrichment (6-mer frequency, TF over GST control); in assay [11] it was 1.35 fold enrichment (6-mer frequency, TF over GST control); in assay [12], 1.29 fold enrichment (6-mer frequency, TF over GST control). In addition, the binding signal was 1.27 fold enrichment (6-mer frequency, TF over GST control) in assay [13]; 1.09 fold enrichment (6-mer frequency, TF over GST control) in assay [14]; 1.17 fold enrichment (6-mer frequency, TF over GST control) in assay [15]; 1.21 fold enrichment (6-mer frequency, TF over GST control) in assay [16]; 1.16 fold enrichment (6-mer frequency, TF over GST control) in assay [17]; 1.27 fold enrichment (6-mer frequency, TF over GST control) in [18].

(Values after PMC7862700, “An all-to-all approach to the identification of sequence-specific readers for epigenetic DNA modifications on cytosine”.)
